Screening results: PubChem, Broad Institute
The list is not random: actives were taken first. Their share in the collection is about 6.7%.
C diff growth – inhibitors of Clostridium difficile growth; 86,000 compounds, 0.25% hits; growth activity, negative = inhibition, % at 16 µg/mL (by protocol); Clostridium difficile clinical isolate growth, OD600, 24 h; stronger effect = lower value;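 active = mean growth activity at or below -80% and every replicate also at or below -80%; inconclusive = mean at or below -80% but some replicate above -80%; inactive = mean growth activity above -80%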;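 also: 0% = DMSO wells and -100% = levofloxacin 16 µg/mL wells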
Pf Dd2 growth – inhibitors of Plasmodium falciparum Dd2 growth; P. falciparum Dd2 growth, SYBR Green, 72 h; stronger effect = lower value; activity change, % at 10 µM; 94,000 compounds, 2.3% hits; in the data active = activity change below about -80%; inconclusive = no clear call, values can overlap the other calls
T cruzi growth-1 – blocks T. cruzi growth in NIH3T3 culture | T. cruzi beta-gal in NIH3T3, GalScreen luminescence, 90 h | inhibition, % at 8.34 µM | 77,000 compounds, 5.9% hits | AID 624255;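 active = mean inhibition above about 93%, with at least 55% of replicates each passing it, limit read from the data, passing the limit was not always enough; inconclusive = only one of those two conditions holds; inactive = neither condition holds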
T cruzi growth-2 – blocks T. cruzi growth in NIH3T3 host cells; inhibition, % at 8.35 µM; shares compounds with T cruzi growth-1; AID 651739; T. cruzi beta-gal in NIH3T3, GalScreen luminescence, 90 h; 5,600 compounds, 72% hits;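 active = mean replicate inhibition above about 95% and at least 55% of replicates individually reaching it, limit read from the data; inconclusive = only one of the two criteria is met; inactive = neither criterion is met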
T cruzi growth-3 – inhibitors of T. cruzi proliferation; shares compounds with T cruzi growth-1; T. cruzi beta-gal in NIH3T3, GalScreen luminescence, 90 h; inhibition, % at 2.09 µM; 5,600 compounds, 21% hits; AID 651740;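 active = mean inhibition above about 95%, with at least 55% of replicates also reaching it, limit read from the data; inconclusive = meets just one of the two conditions; inactive = meets neither condition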;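 also: plate controls were neutral control median for no effect and positive control median for full effect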
NIH3T3 tox – NIH/3T3 (mouse) viability loss. shares compounds with T cruzi growth-1. NIH/3T3 viability, CellTiter-Glo ATP luminescence, 90 h. cytotoxicity (signal decrease), % at 8.35 µM. 5,600 compounds, 14% hits. AID 651742;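 active = mean signal decrease across replicates above about 35% based on untreated-well scatter, with enough replicates individually passing, limit read from the data; inconclusive = no rule stated though some were filed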;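 also: 0% = median of neutral control wells and 100% = median of positive control wells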
NIH3T3 tox 2 – cytotoxicity in mouse NIH/3T3 fibroblasts; AID 651744; NIH/3T3 viability, CellTiter-Glo ATP luminescence, 90 h; inhibition, % at 24.9 µM; shares compounds with T cruzi growth-1; 5,600 compounds, 56% hits;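 active = mean loss of cell viability signal at or above a set limit, and enough replicates individually reaching it; inconclusive = meets only the mean limit or only the replicate share; inactive = meets neither condition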;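 also: 0% = median of neutral control wells and 100% = median of positive control wells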
An asterisk follows results filed as active; ? = inconclusive; / = no result given.

SMILES	C diff growth	Pf Dd2 growth	T cruzi growth-1	T cruzi growth-2	T cruzi growth-3	NIH3T3 tox	NIH3T3 tox 2
COc1ccc(C#Cc2ccc3c(c2)O[C@@H](CN(C)C(=O)NC2CCCCC2)[C@H](C)CN([C@H](C)CO)S3(=O)=O)cc1	-6.7	-75.1	?	103.1*	99.1*	-12.7	12.7
C[C@@H]1CN([C@H](C)CO)S(=O)(=O)c2ccc(C#CC3CC3)cc2O[C@H]1CN(C)Cc1ccccc1	5.6	-52.4	126.8*	95.2*	50.6	?	104.6*
C[C@H]1CN([C@@H](C)CO)S(=O)(=O)c2ccc(C3=CCCCC3)cc2O[C@H]1CN(C)C(=O)C1CCC1	9.3	-26.3	92.9	/	/	/	/
C[C@H]1CN([C@@H](C)CO)C(=O)c2cc(C#Cc3ccccc3F)cnc2O[C@H]1CN(C)S(=O)(=O)c1ccccc1	-10.8	-75.4	/	/	/	/	/
COCC#Cc1ccc2c(c1)O[C@@H](CN(C)Cc1ccccc1F)[C@H](C)CN([C@@H](C)CO)S2(=O)=O	-0.1	-72.8	22.7	/	/	/	/
CCC(=O)N1CC2(CCN(Cc3cncnc3)CC2)c2c([nH]c3cc(OC)ccc23)[C@H]1CO	-7.7	-54.3	/	/	/	/	/
C[C@@H]1CN([C@H](C)CO)C(=O)Cc2cc(NC(=O)C3CCCCC3)ccc2O[C@H]1CN(C)Cc1ccc(C(F)(F)F)cc1	80.1	3.5	82.5	/	/	/	/
C[C@@H]1CCCCO[C@@H](CN(C)C(=O)Nc2ccc3c(c2)OCO3)[C@H](C)CN([C@@H](C)CO)C(=O)c2cc(NC(=O)NC3CCCCC3)ccc2O1	-6.8	9.7	52.1	/	/	/	/
C[C@H]1CCCCO[C@@H](CN(C)Cc2ccccc2)[C@@H](C)CN([C@@H](C)CO)C(=O)c2cc(NS(=O)(=O)c3ccc(Cl)cc3)ccc2O1	0.7	-51.1	110.3*	100.4*	55.0	12.2	102.9*
C[C@@H]1CN([C@H](C)CO)S(=O)(=O)c2ccc(C#CC3CC3)cc2O[C@@H]1CN(C)Cc1ccccc1	-1.8	-39.6	-5.8	/	/	/	/
CCCNC(=O)[C@H]1[C@H](CO)[C@H]2Cn3c(ccc(-c4ccc(F)cc4)c3=O)[C@@H]1N2CCC	-1.8	12.9	-0.2	/	/	/	/
CN1c2ccc(Br)cc2[C@H]2[C@H](CCN2S(=O)(=O)c2ccccc2F)[C@@H]1CO	7.0	9.4	93.3*	106.6*	10.8	13.7	15.3
COCC(=O)N1CC2(C1)CN(Cc1ccccc1Cl)[C@@H](CO)c1[nH]c3cc(OC)ccc3c12	-1.1	-36.7	/	/	/	/	/
CO[C@@H]1CN(C)C(=O)c2ccc(NC(C)=O)cc2OC[C@@H](C)N(Cc2cccnc2)C[C@@H]1C	/	/	17.2	/	/	/	/
C[C@@H]1CN([C@@H](C)CO)S(=O)(=O)c2ccc(C#C[C@@H](C)O)cc2O[C@H]1CN(C)C(=O)Nc1ccccc1	3.4	-68.0	61.2	/	/	/	/
c1cncc(-c2ccc(C3[C@@H]4CN(Cc5ccc6c(c5)OCO6)C[C@H]3N4)cc2)c1 (stereo partly drawn)	-4.1	-37.4	/	/	/	/	/
O=C(C1CCC1)N1CCCCN2[C@H](CO)[C@H](c3ccc(C#CC4(O)CCCC4)cc3)[C@@H]2C1	-2.5	9.9	?	98.8*	65.5	19.6	39.5*
O=C(c1ccc(F)cc1)N1CCCCN2[C@H](C1)[C@H](c1ccc(-c3ccccc3)cc1)[C@@H]2CO	29.7	-10.4	93.0	/	/	/	/
O=C(c1cccc(F)c1)N1CCCCN2[C@H](CO)[C@H](c3ccc(-c4cncnc4)cc3)[C@@H]2C1	0.4	-1.1	75.1	/	/	/	/
Cc1ccc(S(=O)(=O)Nc2ccc3c(c2)C(=O)N([C@@H](C)CO)C[C@H](C)[C@@H](CN(C)Cc2ccc(-c4ccccc4)cc2)O3)cc1	32.9	-2.9	?	103.0*	94.8	22.2	87.1*
C[C@H]1CN([C@@H](C)CO)C(=O)Cc2cc(NC(=O)Nc3ccc4c(c3)OCO4)ccc2O[C@@H]1CN(C)Cc1ccc(-c2ccccc2)cc1	55.0	-43.2	55.3	/	/	/	/
C[C@@H]1CN([C@H](C)CO)S(=O)(=O)c2ccc(C#CCN(C)C)cc2O[C@@H]1CN(C)S(=O)(=O)c1cccc(F)c1	2.0	-33.3	/	/	/	/	/
CC(=O)N(C)C[C@@H]1[C@@H](c2ccc(C3=CCCCC3)cc2)[C@@H](CO)N1CC1CC1	8.7	-27.8	53.3	/	/	/	/
CC(C)CC#Cc1ccc2c(c1)O[C@H](CN(C)C(=O)Nc1ccccc1)[C@@H](C)CN([C@@H](C)CO)S2(=O)=O	3.3	-58.6	125.3*	105.3*	?	11.0	101.3*
C[C@@H]1CN([C@@H](C)CO)C(=O)c2cc(NC(=O)C3CC3)ccc2O[C@@H]1CN(C)CC1CC1	-2.9	1.1	19.2	/	/	/	/
SMILES	C diff growth	Pf Dd2 growth	T cruzi growth-1	T cruzi growth-2	T cruzi growth-3	NIH3T3 tox	NIH3T3 tox 2
CCCC#Cc1ccc([C@H]2[C@H](CO)N3C(=O)CN(C(=O)c4ccccc4)C[C@@H]23)cc1	3.2	13.7	/	/	/	/	/
COCC#Cc1ccc([C@H]2[C@H](CO)N3CCCCN(Cc4cccnc4)C[C@@H]23)cc1	1.0	6.2	102.2*	100.9*	85.8	13.3	5.4
CCCC(=O)Nc1ccc2c(c1)C(=O)N(C)C[C@H](OC)[C@H](C)CN(C(=O)c1cnccn1)[C@H](C)CO2	0.1	10.1	42.0	/	/	/	/
C[C@@H]1CN([C@H](C)CO)C(=O)c2cc(/C=C/c3ccccc3)cnc2O[C@H]1CN(C)C(=O)Nc1ccccc1F	-11.2	-66.8	124.3*	109.2*	104.2*	10.3	?
COc1ccc(C#Cc2ccc([C@H]3[C@H](CO)N4CCCCN(C(=O)c5ccncc5)C[C@@H]34)cc2)cc1	39.2	-27.8	116.4*	113.6*	69.9	27.6	96.5*
CC=Cc1ccc2n(c1=O)C[C@H]1[C@H](CO)[C@@H](C(=O)NCCC)[C@@H]2N1C(=O)c1ccncc1 (mixture of isomers)	1.8	4.9	/	/	/	/	/
CO[C@@H]1CN(C)C(=O)c2cc(NC(=O)C3CC3)ccc2OC[C@H](C)N(Cc2cc(F)ccc2F)C[C@H]1C	/	-71.3	108.6*	80.3	38.6	-2.3	-2.9
C[C@@H]1CN([C@H](C)CO)C(=O)c2cc(NS(=O)(=O)c3cccs3)ccc2O[C@@H]1CN(C)Cc1ccc(-c2ccccc2)cc1	13.7	-0.8	93.4*	-4.1	-32.9	6.9	-11.0
C[C@H](CO)N1C[C@H](C)[C@@H](CN(C)C(=O)NC2CCCCC2)Oc2cc(C#Cc3ccc(F)cc3)ccc2S1(=O)=O	9.2	-34.3	86.7	/	/	/	/
CN1c2ccc(-c3cccc(C#N)c3)cc2[C@@H]2[C@@H](CCN2S(=O)(=O)c2cccc(F)c2)[C@@H]1CO	4.0	27.9	24.6	/	/	/	/
COc1ccc2c3c([nH]c2c1)[C@@H](CO)N(Cc1ccccc1F)CC31CN(C)C1	-2.4	-6.6	/	/	/	/	/
